Mtb FBA inh – Mtb FBA enzyme inhibitors, primary screen, biochemical, fluorescence, strain H37Rv. Fructose-bisphosphate aldolase (Mycobacterium tuberculosis (strain ATCC 25618 / H37Rv)), …. inhibition, % at 1 µM. hit rate 2.3% among 360,000. purified M. tuberculosis FBA, fluorescence read-out; in the data active means inhibition above about 27%;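 further: 0% = vehicle and 100% = reference inhibitor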
Mtb UGM inh – M. tuberculosis UGM enzyme inhibitors, primary screen, biochemical, fluorescence polarization, single point; UDP-galactopyranose mutase (Mycobacterium tuberculosis (strain ATCC 25618 / H37Rv)), …; purified UGM, fluorescence polarization probe displacement; inhibition, % at 10 µM; AID 504406, 2011; hit rate 0.06% among 320,000; in the data active means inhibition above about 10%, passing the limit was not always enough; inconclusive means no clear call, values can overlap the other calls
Rv3671c inh – Rv3671c serine protease inhibitors, primary screen, biochemical, fluorescence polarization, M. tuberculosis H37Rv | hit rate 0.048% among 320,000 | P9WHR9 | inhibition, % at 5.96 µM; in the data active means inhibition above about 38%;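 further: extracellular domain of Rv3671c used as enzyme; 0% = enzyme with DMSO and 100% = no enzyme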
Target sequence (P9WHR9 whole entry, looked up, the tested form may be a part): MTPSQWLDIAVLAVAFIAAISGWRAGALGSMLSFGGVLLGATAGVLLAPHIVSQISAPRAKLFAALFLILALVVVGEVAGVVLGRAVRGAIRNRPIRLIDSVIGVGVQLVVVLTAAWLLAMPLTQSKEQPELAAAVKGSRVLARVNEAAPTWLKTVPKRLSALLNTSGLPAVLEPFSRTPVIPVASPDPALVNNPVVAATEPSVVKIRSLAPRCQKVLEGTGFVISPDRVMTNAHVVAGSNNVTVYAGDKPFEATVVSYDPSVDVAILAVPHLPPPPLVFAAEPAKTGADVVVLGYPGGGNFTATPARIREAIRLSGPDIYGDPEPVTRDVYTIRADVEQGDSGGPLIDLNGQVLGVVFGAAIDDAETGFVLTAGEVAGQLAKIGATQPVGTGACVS
Mtb betalactam – beta-lactam sensitization of Mtb H37Rv, H37Rv | M. tuberculosis H37Rv growth with meropenem, percent inhibition | hit rate 0.27% among 330,000 | inhibition, % at 25 µM; call rule not given here;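 further: growth measured after seven days incubation then overnight dye step; 0% = bacteria only wells and 100% = bacteria with antibiotic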
RecA splice inh – Mtb RecA intein splicing inhibitors, primary screen, biochemical, fluorescence, HTS; inhibition, % (concentration not given with the values); hit rate 0.75% among 290,000; cell-free RecA intein splicing; in the data active means inhibition above about 30%; inconclusive means no clear call, values can overlap the other calls;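 further: 0% = vehicle wells and 100% = reference inhibitor control wells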
GDH-TPI counter – GDH-TPI coupling enzyme inhibitors, primary screen, artefact control for M. tuberculosis FBA inhibitor project, biochemical, absorbance, full deck. GDH-TPI coupled enzyme counterscreen, NADH absorbance. inhibition, % at 4.8 µM. hit rate 1.2% among 360,000. AID 588335, 2011; in the data active means inhibition above about 30%;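 further: 0% = DMSO wells and 100% = wells lacking the enzyme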
An asterisk follows results filed as active; i = inactive; ? = inconclusive; . = not tested or not shown; + = active, no number. An excerpt weighted towards active compounds, which were near 4% of everything screened.

SMILES	Mtb FBA inh	Mtb UGM inh	Rv3671c inh	Mtb betalactam	RecA splice inh	GDH-TPI counter
CCC(C)NC(=O)Cc1c(C)c2cc3c(cc2oc1=O)OC(C)(C)CC3 (stereo not drawn)	189.1*	2.4	11.5	-7.1	-1.0	17.1
NC(c1csc(Nc2nncc3ccccc23)n1)C1CCCCC1 (stereo not drawn)	3.9	.	.	.	.	7.6
O=C(O)c1cc2ccc3cccc4ccc(c1)c2c34	167.9*	-0.2	-4.8	12.3	-2.9	27.0
NC(=O)c1ccc(-c2ncc(-c3ccccc3)o2)cc1	.	2.7	-9.6	?	-1.0	19.7
CCOC(=O)C1(C)CCN1C(=O)c1c(F)cccc1F (stereo not drawn)	-0.8	.	.	.	.	6.4
COc1cc(OC)c(OC)cc1C=Cc1ccc2ccccc2n1	7.2	.	.	.	.	31.0*
Cc1ccc(C(=O)N2CCCC(C(F)(F)F)C2)cc1S(=O)(=O)N1CCCCC1 (stereo not drawn)	-0.8	3.9	-2.6	-16.7	-2.4	-3.5
CCCCCCNC(=O)O[C@H]1Cn2c(=O)ccc(=O)n2[C@@H]2CN(S(=O)(=O)c3ccc(C)cc3)C[C@]12O	-1.3	.	.	.	.	-0.5
COc1ccc(/C=C/C(=O)Nc2ccccc2C(=O)N2CCCC2)cc1	-1.4	-3.4	-5.6	-8.3	-5.8	36.4*
CCOC(=O)C1CCCN(C2=C(NS(=O)(=O)c3ccc(Br)cc3)C(=O)c3ccccc3C2=O)C1 (stereo not drawn)	-2.5	2.3	-55.2	10.0	24.8	9.6
O=C(N/N=C/c1cc2c(cc1Br)OCO2)c1ccccn1	3.5	-1.7	8.8	11.9	-0.2	31.0*
COc1ccc(CC(=O)NCC(=O)N=Nc2c(O)[nH]c3ccccc23)cc1	-2.6	-1.9	-1.8	1.4	0.9	10.0
OCCCN=c1cc(-c2ccccc2)oc2ccc(Cl)cc12	0.1	-1.2	2.7	86.7	0.5	48.6*
COc1cc(O)c(CCC(=O)c2ccc(OC)c(OC)c2)c(OC)c1	0.5	-0.4	-9.2	-7.5	-1.1	6.8
O=C(N=Nc1c(O)[nH]c2ccccc12)Nc1ccccc1	2.1	.	.	.	.	30.7*
CCCc1cc(C(F)(F)F)c(C#N)c(=O)[nH]1	156.0*	0.5	5.7	-12.6	-2.6	11.2
CO/N=C/C=C1/N(C)c2ccccc2C1(C)C	-2.3	0.1	3.0	-3.1	-1.1	60.5*
COc1ccc(/C=C/C(=O)Nc2ccc3c(c2)CCC3)cc1OC	-1.2	-1.8	-20.7	-12.9	3.2	27.6
O=C(/C=C/c1cccs1)Nc1cccc(NC(=O)/C=C/c2cccs2)n1	0.0	.	-264.6	95.9	8.4	57.0*
COc1ccc2c(COC(=O)CCS(=O)(=O)c3ccccc3)cc(=O)oc2c1	133.7*	-1.6	-15.6	-11.8	-4.3	-0.6
O=C(COc1ccc2c3c(c(=O)oc2c1)CCC3)Nc1ccc(CCO)cc1	8.9	-1.7	-5.0	7.6	-4.9	9.6
CCOCCCNC(=O)c1c(N)n(-c2ccc(S(N)(=O)=O)cc2)c2nc3ccccc3nc12	32.6*	-1.2	-8.4	3.7	-29.3	6.0
Cc1cc2ccccc2c(=O)[nH]1	2.3	-0.2	10.7	-4.9	-1.7	1.2
C[C@H]1CN([C@@H](C)CO)C(=O)c2cc(Br)cnc2O[C@H]1CN(C)C(=O)c1ccc2c(c1)OCO2	3.1	.	.	.	.	9.3
CS(=O)(=O)c1ccc(S(=O)(=O)N2CCC(CO)(CCCc3ccccc3)CC2)cc1	-0.1	0.7	3.5	0.3	-0.5	8.6
SMILES	Mtb FBA inh	Mtb UGM inh	Rv3671c inh	Mtb betalactam	RecA splice inh	GDH-TPI counter
CCOC(=O)CSc1nc(N)cc(=O)[nH]1	5.2	-2.8	-8.1	-16.8	-9.7	13.6
CC1(C)CC(=O)C=C(Nc2ccc(S(N)(=O)=O)cc2)C1	2.3	-3.1	-9.2	-5.1	-1.1	38.1*
COc1cccc(NC(=O)c2ccc3c(c2)N(C)CCS3)c1	7.7	0.9	-4.4	-0.1	-5.0	9.6
COc1ccc(C2=CC(=O)C[C@H](c3ccc(Cl)cc3)C2)cn1	1.3	0.7	-10.4	10.4	.	19.0
CCN(CC)CCNC(=O)c1ccc(NC(=O)/C=C/c2cc(OC)c(OC)c(OC)c2)cc1	3.7	-0.5	-1.4	7.1	-2.4	36.5*
Cn1nc(C(=O)N2CCN(S(=O)(=O)c3ccccc3)CC2)c2ccccc2c1=O	106.9*	5.0	-2.6	0.0	-1.9	-1.2
CC(=O)/C(N=Nc1ccc(C(=O)O)cc1)=C(\C)O	-5.5	-3.2	-0.5	-6.6	4.4	14.8
Cc1ccc([C@H]2C(C(=O)O)=CC[C@@H](c3ccc4c(c3)OCO4)N2S(=O)(=O)c2ccc(C)cc2)cc1	3.1	.	-3.5	5.6	.	3.8
C[N+]1=C(/C=C/Nc2ccccc2Cl)C(C)(C)c2ccccc21	-0.4	.	-135.5	3.4	4.2	35.9*
Cc1cccc(-n2c(C)nc3ccccc3c2=O)c1C	3.0	0.5	-6.0	-7.9	0.8	-0.6
CCc1nc2c(OCCOC)cccn2c1N(C)C(=O)Nc1ccccc1OC	6.1	.	.	.	.	14.2
O=C(NCc1ccc(Cl)s1)C1CCC(=O)N(CCc2ccccn2)C1 (stereo not drawn)	-0.3	1.0	-2.4	-4.8	-0.1	4.3
COc1cc(C2NC(=O)NC(C)=C2C(=O)OC2CCCCC2)cc(Cl)c1O (stereo not drawn)	184.4*	2.0	-0.3	-1.6	9.2	5.4
CC(C)n1c(=O)c2ccccc2n1Cc1cn(Cc2ccccc2)nn1	114.8*	.	.	.	.	.
O=C(NNC(=O)c1cc(S(=O)(=O)N2CCOCC2)c(Cl)cc1Cl)c1ccccc1F	0.6	-0.4	-0.8	-1.6	.	0.0
COc1nccnc1NS(=O)(=O)c1ccc(N=Cc2c(C)[nH]n(-c3ccc(C)c(C)c3)c2=O)cc1	-0.8	1.8	-5.9	57.4	4.8	32.5*
CCc1nc(SCC(=O)NC2CCCC2)c2c(=O)n(C)c(=O)n(C)c2n1	-0.3	0.9	3.9	3.8	-2.0	-7.4

Screening results from PubChem.
